Values joined by “and” are separate entries in the source; they are usually repeats but may differ in a detail not shown here. Equal entries are not always repeated. Among all 5,500 compounds or so, about 2,000 (36%) were called active. Inconclusive results (about 18%) are left out. Rule as the data show it: active = normalized growth mostly below about 0.91 (no sharp cut-off); inconclusive = no clear call, values can overlap the other calls; inactive = mostly above about 0.92. This is one part of the list.
Experiment: chemical genetic growth profiling, strain panel (AID 1159580);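 also: tested at 20 µM; growth read once vehicle control cultures reached saturation at 30 °C; 1 = growth at the plate median or of vehicle wells; lower values mean less growth of the strain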
Details: S. cerevisiae deletion strains, growth OD
[1] = locus YGR078C, strain PAC10, stronger effect = lower value
[2] = locus YPL241C, strain CIN2, stronger effect = lower value

Measured: normalized growth

NC(N)=NOCCC(N)C(=O)O (centres undefined)
inactive: locus YAL040C, strain CLN3, stronger effect = lower value 0.988 | locus YER002W, strain NOP16, stronger effect = lower value 0.98 | [1] 0.996 | locus YGR229C, strain SMI1, stronger effect = lower value 1.01 | locus YMR263W, strain SAP30, stronger effect = lower value 0.98 | locus YNL175C, strain NOP13, stronger effect = lower value 0.984 | locus YNL197C, strain WHI3, stronger effect = lower value 0.984 | locus YNL224C, strain SQS1, stronger effect = lower value 0.999 | locus YOR083W, strain WHI5 (second series), stronger effect = lower value 0.975 | [2] 0.996

CC[C@]12CCCN3CCc4c(n(c5ccccc45)[C@](O)(C(=O)OC)C1)[C@@H]32
inactive: locus YAL013W, strain DEP1, stronger effect = lower value 0.984 | locus YAL021C, strain ccr4, stronger effect = lower value 0.986 | locus YAL026C, strain drs2, stronger effect = lower value 0.983 | locus YAL030W, strain snc1, stronger effect = lower value 0.984 | locus YBL061C, strain skt5, stronger effect = lower value 0.979 | locus YBR009C, strain hhf1, stronger effect = lower value 0.999 | locus YBR021W, strain FUR4, stronger effect = lower value 0.998 | locus YBR023C, strain chs3, stronger effect = lower value 0.991 | locus YBR171W, strain sec66, stronger effect = lower value 0.983 | locus YBR229C, strain ROT2, stronger effect = lower value 0.951 | locus YBR231C, strain swc5, stronger effect = lower value 0.994 | locus YBR279W, strain paf1, stronger effect = lower value 0.98 | locus YCL011C, strain gbp2, stronger effect = lower value 0.985 | locus YCL016C, strain dcc1, stronger effect = lower value 0.966 | locus YCL029C, strain bik1, stronger effect = lower value 0.978 | locus YCL061C, strain MRC1, stronger effect = lower value 0.986 | locus YCL069W, strain vba3, stronger effect = lower value 0.987 | locus YCR088W, strain abp1, stronger effect = lower value 0.981 | locus YDL005C, strain med2, stronger effect = lower value 0.96 | locus YDL035C, strain GPR1, stronger effect = lower value 0.966 | locus YDL040C, strain nat1, stronger effect = lower value 0.989 | locus YDL074C, strain BRE1, stronger effect = lower value 0.991 | locus YDL101C, strain DUN1, stronger effect = lower value 0.977 | locus YDL185W, strain tfp1, stronger effect = lower value 0.964 | locus YDL192W, strain arf1, stronger effect = lower value 0.979 | locus YDR001C, strain nth1, stronger effect = lower value 0.98 | locus YDR069C, strain doa4, stronger effect = lower value 0.991 | locus YDR101C, strain arx1, stronger effect = lower value 0.964 | locus YDR137W, strain rgp1, stronger effect = lower value 0.954 | locus YDR159W, strain sac3, stronger effect = lower value 1.01 | locus YDR162C, strain NBP2, stronger effect = lower value 0.97 | locus YDR195W, strain ref2 0.952 | locus YDR297W, strain sur2, stronger effect = lower value 0.99 | locus YDR318W, strain mcm21, stronger effect = lower value 1 | locus YDR334W, strain swr1, stronger effect = lower value 0.975 | locus YDR335W, strain msn5, stronger effect = lower value 0.979 | locus YDR388W, stronger effect = lower value 0.978 | locus YDR392W, strain spt3, stronger effect = lower value 0.946 | locus YDR502C, strain sam2, stronger effect = lower value 0.978 | locus YEL003W, strain gim4, stronger effect = lower value 0.984 | locus YEL037C, strain rad23, stronger effect = lower value 0.979 | locus YEL061C, strain CIN8 (second series), stronger effect = lower value 0.986 | locus YEL061C, strain CIN8, stronger effect = lower value 0.982 | locus YER015W, strain faa2, stronger effect = lower value 0.985 | locus YER016W, strain bim1, stronger effect = lower value 0.969 | locus YER110C, stronger effect = lower value 0.979 | locus YER111C, strain swi4, stronger effect = lower value 0.978 | locus YER155C, strain BEM2 (second series), stronger effect = lower value 0.958 | locus YER155C, strain BEM2, stronger effect = lower value 0.995 | locus YER167W, strain BCK2, stronger effect = lower value 0.996 | locus YFR010W, strain ubp6, stronger effect = lower value 0.998 | locus YGL078C, strain dbp3, stronger effect = lower value 0.997 | locus YGL086W, strain mad1, stronger effect = lower value 0.977 | locus YGL167C, strain pmr1, stronger effect = lower value 0.979 | locus YGL173C, strain kem1, stronger effect = lower value 0.984 | locus YGL227W, strain vid30, stronger effect = lower value 0.981 | locus YGL240W, strain doc1, stronger effect = lower value 1.02 | locus YGL248W, strain PDE1, stronger effect = lower value 0.993 | locus YGL253W, strain hxk2, stronger effect = lower value 0.981 | [1] 0.982 | locus YGR135W, strain pre9, stronger effect = lower value 1.04 | locus YGR252W, strain gcn5, stronger effect = lower value 1.07 | locus YHR013C, strain ard1, stronger effect = lower value 0.953 | locus YHR027C, strain rpn1, stronger effect = lower value 0.991 | locus YHR030C, strain SLT2, stronger effect = lower value 0.992 and 0.98 | locus YHR079C, strain IRE1 (second series), stronger effect = lower value 0.961 | locus YHR079C, strain IRE1, stronger effect = lower value 0.964 | locus YHR094C, strain hxt1, stronger effect = lower value 0.981 | locus YHR129C, strain ARP1, stronger effect = lower value 0.988 | locus YHR142W, strain chs7, stronger effect = lower value 0.964 | locus YHR200W, strain rpn10, stronger effect = lower value 0.971 | locus YIL066C, strain RNR3, stronger effect = lower value 0.977 | locus YIL073C, strain SPO22, stronger effect = lower value 0.965 | locus YIL125W, strain kgd1, stronger effect = lower value 0.988 | locus YIR030C, strain dcg1, stronger effect = lower value 0.99 | locus YJL092W, strain hpr5, stronger effect = lower value 0.993 | locus YJL095W, strain BCK1 (second series), stronger effect = lower value 0.973 | locus YJL095W, strain BCK1, stronger effect = lower value 1.01 and 0.994 | locus YJL115W, strain asf1, stronger effect = lower value 1 | locus YJL129C, strain trk1, stronger effect = lower value 0.974 | locus YJL134W, strain LCB3, stronger effect = lower value 0.99 | locus YJL154C, strain vps35, stronger effect = lower value 0.968 | locus YJL164C, strain tpk1, stronger effect = lower value 0.997 | locus YJL166W, strain qcr8, stronger effect = lower value 1.01 | locus YJL168C, strain set2, stronger effect = lower value 0.984 | locus YJL187C, strain SWE1 (second series), stronger effect = lower value 0.979 | locus YJL187C, strain SWE1, stronger effect = lower value 0.985 | locus YJR043C, strain POL32, stronger effect = lower value 0.977 | locus YJR066W, strain TOR1, stronger effect = lower value 0.925 | locus YKL009W, strain mrt4, stronger effect = lower value 0.985 | locus YKL068W, stronger effect = lower value 0.987 | locus YKL085W, strain MDH1 (second series), stronger effect = lower value 0.997 | locus YKL085W, strain MDH1, stronger effect = lower value 0.997 | locus YKL160W, strain elf1, stronger effect = lower value 0.962 | locus YKR001C, strain vps1, stronger effect = lower value 0.977 | locus YKR026C, strain gcn3, stronger effect = lower value 0.988 | locus YKR091W, strain srl3, stronger effect = lower value 0.982 | locus YLL001W, strain dnm1, stronger effect = lower value 0.986 | locus YLL026W, stronger effect = lower value 1 | locus YLL041C, strain sdh2, stronger effect = lower value 0.987 | locus YLR027C, strain aat2, stronger effect = lower value 0.989 | locus YLR039C, strain RIC1, stronger effect = lower value 1.03 | locus YLR058C, strain SHM2, stronger effect = lower value 0.976 | locus YLR102C, strain apc9, stronger effect = lower value 0.982 | locus YLR113W, strain HOG1, stronger effect = lower value 0.976 | locus YLR221C, strain rsa3, stronger effect = lower value 1 | locus YLR258W, strain gsy2, stronger effect = lower value 0.964 | locus YLR262C, strain YPT6 (second series), stronger effect = lower value 0.977 | locus YLR262C, strain YPT6, stronger effect = lower value 0.912 | locus YLR268W, strain sec22, stronger effect = lower value 0.963 | locus YLR320W, strain mms22, stronger effect = lower value 0.995 | locus YLR330W, strain CHS5, stronger effect = lower value 0.988 | locus YLR342W, strain FKS1 (second series), stronger effect = lower value 0.997 | locus YLR342W, strain FKS1, stronger effect = lower value 0.989 | locus YLR357W, strain rsc2, stronger effect = lower value 0.953 | locus YLR370C, strain arc18, stronger effect = lower value 0.975 | locus YLR371W, strain rom2, stronger effect = lower value 0.987 | locus YLR384C, strain iki3, stronger effect = lower value 0.977 | locus YLR418C, strain cdc73, stronger effect = lower value 0.989 | locus YML016C, strain PPZ1, stronger effect = lower value 0.991 | locus YML032C, strain rad52, stronger effect = lower value 0.967 | locus YML120C, strain ndi1, stronger effect = lower value 0.99 | locus YML124C, strain tub3, stronger effect = lower value 0.989 | locus YMR058W, strain fet3, stronger effect = lower value 0.983 | locus YMR078C, strain ctf18, stronger effect = lower value 0.977 | locus YMR125W, strain sto1, stronger effect = lower value 0.98 | locus YMR129W, stronger effect = lower value 0.985 | locus YMR205C, strain PFK2, stronger effect = lower value 0.97 | locus YMR223W, strain ubp8, stronger effect = lower value 1.03 | locus YMR231W, strain pep5, stronger effect = lower value 0.982 | locus YMR307W, strain GAS1, stronger effect = lower value 0.967 | locus YNL067W, strain RPL9B, stronger effect = lower value 0.987 | locus YNL071W, strain lat1, stronger effect = lower value 0.981 | locus YNL128W, strain TEP1, stronger effect = lower value 0.974 | locus YNL153C, strain GIM3, stronger effect = lower value 0.994 | locus YNL183C, strain NPR1, stronger effect = lower value 0.915 | locus YNL209W, strain ssb2, stronger effect = lower value 0.988 | locus YNL233W, strain BNI4, stronger effect = lower value 0.99 | locus YNL248C, strain rpa49, stronger effect = lower value 0.99 | locus YNL250W, strain rad50, stronger effect = lower value 0.984 | locus YNL271C, strain bni1, stronger effect = lower value 0.986 | locus YNL298W, strain CLA4, stronger effect = lower value 0.987 | locus YNL307C, strain MCK1, stronger effect = lower value 0.981 | locus YNL322C, strain KRE1 (second series), stronger effect = lower value 0.969 | locus YNR049C, strain mso1, stronger effect = lower value 0.978 | locus YNR052C, strain pop2, stronger effect = lower value 0.993 | locus YOL012C, strain htz1 0.992 | locus YOL147C, strain pex11, stronger effect = lower value 0.989 | locus YOR001W, strain rrp6, stronger effect = lower value 1.02 | locus YOR061W, strain CKA2, stronger effect = lower value 0.976 | locus YOR069W, strain VPS5, stronger effect = lower value 0.992 | locus YOR070C, strain gyp1, stronger effect = lower value 0.995 | locus YOR080W, strain dia2, stronger effect = lower value 0.972 | locus YOR083W, strain WHI5, stronger effect = lower value 0.98 | locus YOR106W, strain vam3, stronger effect = lower value 0.984 | locus YOR136W, strain idh2, stronger effect = lower value 0.969 | locus YOR144C, strain elg1, stronger effect = lower value 0.984 | locus YOR184W, strain ser1, stronger effect = lower value 0.98 | locus YOR231W, strain MKK1, stronger effect = lower value 1.01 | locus YOR265W, strain rbl2, stronger effect = lower value 0.995 | locus YOR270C, strain vph1, stronger effect = lower value 0.988 | locus YOR290C, strain snf2, stronger effect = lower value 0.979 | locus YOR316C, strain cot1, stronger effect = lower value 0.968 | locus YPL051W, strain arl3, stronger effect = lower value 0.971 | locus YPL078C, strain atp4, stronger effect = lower value 0.973 | locus YPL106C, strain sse1, stronger effect = lower value 0.959 | locus YPL240C, strain hsp82, stronger effect = lower value 0.985 | [2] 0.967 | locus YPL256C, strain CLN2, stronger effect = lower value 0.984 | locus YPR119W, strain clb2, stronger effect = lower value 0.975 | locus YPR141C, strain kar3, stronger effect = lower value 0.979 | locus YPR163C, strain tif3, stronger effect = lower value 0.974 | locus YPR167C, strain met16, stronger effect = lower value 0.995 | strain wtn01, stronger effect = lower value 1

Reference: PubChem BioAssay AID1159580 (chemical genetic matrix, 2015)
